Assay results: the supplement of paper PMC6555819

Assays:
Assay in all cases: PBM binding z-score (relative to random genomic background probes); higher = stronger binding; sequences stand for … in GC…GCGATTGACAGCGTAGAATGAAGG
[1] = system: RARb homodimer (NR concentration 270 nM)
Method in brief: (§1)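 Antibodies against each partner of ligand-free nuclear receptor dimers (one per run) detected binding on custom Agilent 4×180K protein-binding microarrays after 1 h incubation. The double-stranded probes had 34-nt variable regions carrying direct-repeat seeds, single-nucleotide variants, half-site ablations and random human genomic background sequences. Binding z-scores, from regression-normalized fluorescence, use the random background probes as reference.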

[2] = system: RARg:RXRa (NR concentration 270 nM, RXRa partner concentration 90 nM)
Method in brief: as §1

[3] = system: RARg homodimer (NR concentration 270 nM)
Method in brief: as §1

[4] = system: RXRa DBDmut IVT, anti-RXR (DBD mutation: RXRa K156A/R161A, NR concentration 90 nM)
Method in brief: as §1

[5] = system: RXRa homodimer (NR concentration 180 nM)
Method in brief: as §1

[6] = system: THRa:RXRa (NR concentration 90 nM, RXRa partner concentration 90 nM)
Method in brief: as §1

[7] = system: THRa homodimer (NR concentration 90 nM)
Method in brief: as §1

[8] = system: VDR homodimer (NR concentration 270 nM)
Method in brief: as §1

Row | Sequence | PBM binding z-score [1] | PBM binding z-score [2] | PBM binding z-score [3] | PBM binding z-score [4] | PBM binding z-score [5] | PBM binding z-score [6] | PBM binding z-score [7] | PBM binding z-score [8]
1 | CAACCTAGGTCAAAGGTCAAAGTCGAGCCAACCA | 5.33 | 9.2 | 7.77 | 3.16 | 10.1 | 5.01 | 1.81 | 3.91
2 | CAAACTACGTCAAAGGTCAAAGTCGAGCCAACCA | 4.68 | 6.1 | 5.88 | 1.66 | 7.92 | 3.5 | 0.927 | 2.36
3 | ATATGTAGGTTAAGGGTCATTCTGGTTGGTTCGC | 3.64 | 4.65 | 3.2 | 2.17 | 6.03 | 3.23 | 1.75 | 4.43
4 | TCGAGTAGGATAGGGGCATTCAGAATGGCGTCGA | 0.241 | -0.218 | -0.225 | 0.0984 | 0.155 | 0.209 | -0.171 | 0.237
5 | CTAGCAAGGTGAACAAGGTCGTTGATTACTATTC | 1.77 | 1.68 | 1.5 | 1.25 | 2.1 | 3.18 | 1.45 | 2.32
6 | ATATGTAGGTTAAGGGTTATTCAGGTTGGTTCGC | 1.91 | 2.11 | 1.34 | 0.963 | 2.75 | 2.37 | 1.52 | 1.83
7 | CCTCGGAGGACAGAAGTTCAGAGCTGTCCGCTTT | 1.88 | 1.28 | 1.36 | 0.706 | -0.0645 | 0.325 | -0.73 | 0.521
8 | TCTGGGAGGACACGAAAGGTCAGAGCTCGACATC | 4.8 | 4.88 | 5.82 | 0.799 | 4.23 | 3.73 | 1.59 | 1.27
9 | AGTCAAAGTTCGTCTAGGTAACGTAAGATATGCT | 1.35 | 1.99 | 2.11 | 3.25 | 1.39 | 1.97 | 0.129 | 2.49
10 | ACTTACGGGTCAACGAGGGTATAGCACGCGTATA | 3.24 | 5.55 | 4.88 | 2.4 | 5.63 | 3.42 | -0.0304 | 2.67
11 | TTACCAAGGTGAGCTGGGGTCGTTGATCCAACTC | 1.42 | 1.31 | 0.493 | -0.222 | 2.1 | 4.38 | 1.23 | 1.84
12 | AGAACGAGGGCTATGAGTTGATAGCACGGGTGGC | -0.36 | -0.0451 | -0.0854 | -0.264 | 0.416 | -0.476 | -0.913 | -0.036
13 | CCTTAAGGGTCACTCCAGGTTATAGCATCGGAGT | 4.32 | 5.98 | 6.35 | 3.27 | 6.02 | 5.09 | 0.592 | 2.55
14 | CCTGCTAGGTCAATGGTCGGCTAAAGCAGCTCGC | 2.9 | 3.87 | 4.16 | 1.74 | 1.88 | 2.42 | 0.749 | 0.149
15 | CCTCGGAGGACAGAACGTCAGAGCTGTCCGCTTT | -0.587 | -0.462 | -0.0228 | -0.411 | -1.12 | -0.532 | -0.473 | -0.816
16 | GTTGCTAGGTCAACTGATGGTCAGCTAAAGCTCG | 3.54 | 5.4 | 5.9 | 1.48 | 3.11 | 3.09 | 1.46 | 0.164
17 | CCAGACAGGTGAGTAGGTAACTCAGCCTCGATTA | 0.326 | 0.196 | 0.224 | 0.331 | 0.246 | 0.0417 | 0.159 | -0.162
18 | GGAACGAGGGGAAGTTGATAGCAGAGTTTGATGG | 0.255 | -0.0496 | -0.0365 | 0.431 | 0.0141 | -0.105 | 0.182 | 0.565
19 | CGTACTAGGTCAGAACAGGACAGTGAAGGATGAT | 2.2 | 2.5 | 3.38 | 0.907 | 0.946 | 3.33 | 0.353 | 0.141
20 | CCTATTAGTTGACCATAAGGGCAACCGCAGCTCG | 2.18 | 1.05 | 1.07 | 0.58 | 0.711 | 1.83 | 1.49 | 0.923
21 | ACTAGTTGGTCAGCTGAGGTCATACACAATTCGG | 3.89 | 3.68 | 3.38 | 1.89 | 3.86 | 4.94 | 4.75 | 4.31
22 | TAGCGTAGGTCAGATCGGGCCAGTATACGCTATA | 1.87 | 2.85 | 3.72 | -0.899 | 1.83 | 3.93 | -1.02 | -0.553
23 | GGAACGAAGGCATTCGAGTTGATAGCATGGCGAT | -0.976 | -0.479 | -0.164 | -0.552 | -0.562 | 0.655 | -1.68 | -0.0499
24 | GCTATTAGTTGAAACGGCAACCGAATGATTCTCG | -0.548 | -0.122 | -0.103 | 0.644 | -0.226 | -0.488 | -0.463 | -0.198
25 | AGAAAGAGGTTATTAAGATCAGGGAATTGCGGTC | 1.12 | 1.78 | 1.29 | 1.26 | 2.21 | 1.39 | 0.443 | 0.737
26 | CCTAATGGGCCATTCAGAGGTCATTGATCATATG | 4.03 | 4.62 | 2.88 | 1.45 | 4 | 3.16 | 1.19 | 3.03
27 | TGAATGAGGTTATAAGATCATGGAACGTTGCAAA | 0.204 | 1.76 | 0.935 | 0.832 | 2.42 | 1.71 | 0.0513 | 0.42
28 | GCGACTGGGGCATCAGCAGGCTACCATAACTTAA | 0.21 | -0.0453 | 0.15 | -0.185 | -0.168 | -0.0992 | 0.158 | -0.693
